WT yeast gro inh: growth inhibition of WT yeast, mitochondrial fusion screen | mitochondrial fusion phenotypic screen, WT strain | 2.1% of 190,000 active | inhibition, % at 10 µM | AID 1362; in the data active means inhibition above about 58%; tested in S. cerevisiae
ROMK mod: human ROMK K+ channel modulation, primary screen. B-score at 10 µM. P48048. 2% of 130,000 active. Tet-inducible ROMK, thallium flux fluorescence; actives lie on both sides;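 active means signal ratio slope over the read window, or its plate-corrected B-score, at least 3 SD from the plate mean, either direction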;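 further: B-score of the F/F0 ratio slope over 7 to 12 s after thallium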
Target sequence (P48048 whole entry, looked up): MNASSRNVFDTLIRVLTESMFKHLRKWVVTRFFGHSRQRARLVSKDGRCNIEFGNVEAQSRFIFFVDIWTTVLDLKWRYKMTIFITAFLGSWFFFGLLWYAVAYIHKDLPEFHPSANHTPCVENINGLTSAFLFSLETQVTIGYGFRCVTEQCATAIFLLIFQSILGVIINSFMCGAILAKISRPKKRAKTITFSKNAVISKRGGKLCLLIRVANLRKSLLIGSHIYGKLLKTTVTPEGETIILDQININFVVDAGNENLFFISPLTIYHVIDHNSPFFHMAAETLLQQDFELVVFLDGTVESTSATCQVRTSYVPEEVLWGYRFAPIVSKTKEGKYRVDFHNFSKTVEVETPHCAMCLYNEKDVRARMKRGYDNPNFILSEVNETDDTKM
L major viab: inhibitors of Leishmania major promastigote growth; Leishmania major promastigotes, resazurin fluorescence viability; inhibition, % at 10 µM; 9% of 200,000 active; AID 1063; in the data active means inhibition above about 50%;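 further: promastigotes grown with compound for 44 hours at 28 °C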
KCC2 mod: modulates chloride dependent transport by human KCC2. KCC2 cells, thallium flux FluoZin-2 fluorescence. 2.2% of 190,000 active. B-score of Tl+ flux slope (higher = more flux/activation; lower = inhibition) at 10 µM;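 active means thallium flux slope and its plate-corrected score both differing from the plate sample mean at a set confidence after two filtering rounds, in either direction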;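 further: slope of fluorescence scaled to starting intensity during 10 to 20 s after thallium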
Calpain2 inh: inhibitors of pig calpain II | purified calpain II, fluorogenic peptide substrate, 30 min | inhibition, % at 16 µM | 0.37% of 220,000 active | AID 1236;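 active means inhibition above about 50%, limit read from the data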
ROMK hit retest: confirmation of human ROMK potassium channel modulators; normalized thallium flux (F/F0 slope) at 10 µM; 54% of 3,000 active; shares compounds with ROMK mod; ROMK thallium flux, fluorescence ratio; stronger effect = lower value;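 active means Flux at 10 µM at least 3 SD below or above vehicle control mean in one or both replicates; inconclusive means no clear call, values can overlap the other calls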
Starred values were filed as active, the others as inactive; ? = inconclusive; nt = no result given. A selection: hits, their analogues and other compounds. The true share with any hit is near 12%.

SMILES	WT yeast gro inh	ROMK mod	L major viab	KCC2 mod	Calpain2 inh	ROMK hit retest
O=C(CN(c1ccc(Br)cc1)S(=O)(=O)c1ccc(Cl)c([N+](=O)[O-])c1)NCCc1ccccc1	0.2	0.391	-5.4	0.0864	-38.0	nt
Cc1ccc(C2(C)NC(=O)N(CC(=O)Nc3cc(S(=O)(=O)N4CCOCC4)ccc3C)C2=O)cc1 (centres undefined)	9.5	0.147	-6.4	0.951	14.7	nt
COc1ccc(CS(=O)(=O)/C(Cl)=C(/Cl)C(=O)Nc2ccc(OC)nc2)cc1	63.1*	-2.76*	32.4	0.863	-50.8	?
C=CCOC(=O)C1=C(C)N=C2SCCC(=O)N2C1/C=C/c1ccccc1 (centres undefined)	10.5	-0.858	7.2	0.00169	22.9	nt
O=C(O)c1cccnc1SCc1cccc(Cl)c1	-11.2	0.105	1.4	-1.2	-35.8	nt
COc1ccc(S(=O)(=O)N(C)CC(=O)NCCC2=CCCCC2)cc1	-2.4	nt	-1.8	-1.4	-6.3	0.069*
COC(=O)C1CCN(C(=O)CSc2ccccc2)CC1	-8.1	-0.394	43.9	-0.503	8.3	0.0723
Nn1c(Cc2cccc3ccccc23)n[nH]c1=S	4.2	nt	-0.2	-2.4	17.3	nt
CN1CCN(NC(=S)Nc2ccc(Oc3ccccc3)cc2)CC1	2.3	0.0562	5.8	-1.33	4.6	nt
O=C(COC(=O)c1c2c(nc3ccccc13)CCCC2)Nc1ccc2c(c1)OCO2	-6.7	nt	59.3*	-0.28	-34.9	0.0751
NC(=O)C1(N2CCCCC2)CCN(C(=O)CSc2nc(C(F)(F)F)cc(=O)[nH]2)CC1	3.2	nt	-5.5	nt	-35.1	nt
Cc1[nH]c2ccccc2c1C(=O)C(=O)N1CCN(C)CC1	-1.1	0.348	5.3	-0.273	-6.6	nt
COc1ccc(C2CC(c3c(-c4ccccc4)c4cc(Cl)ccc4[nH]c3=O)=NN2C(=O)CCC(=O)O)cc1 (centres undefined)	-21.4	1.05	-7.4	0.164	-136.4	nt
COc1ccc(OC)c2c(C)cc(N3CCN(C(=O)c4ccc(C)cc4)CC3)nc12	24.4	-8.5*	19.9	-1.94	-116.5	0.0847
COC(=O)N/N=C/c1cn(Cc2ccccc2F)c2ccccc12	nt	-3.35*	nt	-0.346	-15.5	0.0586*
Cc1cccc(C(=O)N2CCc3cc(-c4nc(NC(=O)Cn5nnc6ccccc6c5=O)sc4C)ccc32)c1	-16.6	nt	8.0	-0.546	-92.8	nt
CCOc1cccc(C2C(C(=O)c3ccc(C)o3)=C(O)C(=O)N2c2nccs2)c1 (centres undefined)	-10.6	-5.41*	-10.3	-2.2	-97.5	0.0379*
COC(=O)C1=C(C)N(C)C(=O)NC1c1ccc(O)c(Cl)c1 (centres undefined)	13.7	0.472	-1.1	-0.107	-30.2	nt
COc1cc(NC(=O)C2CCN(S(=O)(=O)c3ccc(Cl)cc3)CC2)ccc1-n1cnnn1	-21.2	nt	-1.1	0.0201	-24.9	0.0532*
O=C(CSc1nc(-c2ccccc2F)nc2nc[nH]c12)Nc1c(Cl)cc(Cl)cc1Cl	-8.9	nt	-5.8	0.281	31.4	nt
Clc1ccccc1CN(Cc1ccco1)Cc1nnnn1C1CCCC1	30.6	nt	35.1	-0.0236	42.0	nt
Cc1cccc(NC(=O)NNC(=O)COc2ccc(Cl)cc2)c1	16.8	0.113	-4.1	-0.18	-16.6	nt
N#C[C@H]1[C@H](c2ccccc2)[C@](C#N)(C(=O)c2ccccc2)[C@@H]2C=Cc3ccccc3N21	63.1*	-2.84*	47.8	-0.414	-90.2	0.0742
CCc1sc(NC(=O)c2cc3ccccc3oc2=O)nc1-c1cccs1	-19.9	0.0557	-6.0	0.501	0.3	nt
CC(C)CN=C(NS(=O)(=O)c1ccccc1)C(Cl)(Cl)Cl	57.9	nt	89.7*	1.19	-1.0	0.05*
SMILES	WT yeast gro inh	ROMK mod	L major viab	KCC2 mod	Calpain2 inh	ROMK hit retest
OC(COc1ccc2cc(Br)ccc2c1)CN1CCCC1 (centres undefined)	19.7	nt	100.1*	nt	-21.1	0.0644*
Clc1ccc(Cl)c(OCCCCNCc2ccccc2)c1	47.5	-3.24*	98.0*	-2.11	-14.2	0.0656*
O=S(=O)(c1cccs1)N1CCCc2ccccc21	-14.7	nt	15.3	nt	1.5	nt
Fc1ccc(COc2ccc(Br)cc2CNCc2ccncc2)cc1	13.3	-2.66*	97.4*	nt	10.1	0.0628*
O/N=C1\CCCc2oc3c(c21)CCCC3	6.8	nt	-7.5	nt	27.0	0.0644*
CN(C)c1nc2n(c(=O)n1)C(C#N)CS2 (centres undefined)	2.5	-0.253	-5.4	0.444	5.8	nt
CN(C)c1ccc(/C=N/NC(=O)c2ccccc2)cc1	7.3	0.715	-1.2	1.06	27.8	nt
NC1=NC[C@@H](Cc2ccc(O)cc2)N1CCc1cccc(F)c1	nt	nt	nt	0.77	-19.9	nt
Nc1nc(-c2ccccc2)cn1/N=C/c1ccccc1	nt	7.27*	nt	0.0224	-21.4	0.0888
CC(=O)Nc1ccc(NC(=O)C(C)N2CCN(S(=O)(=O)c3ccc(C)cc3)CC2)cc1 (centres undefined)	-20.2	0.947	-3.7	0.0305	-16.1	nt
CCCCC(=O)Nc1ccc(S(=O)(=O)Nc2nccc(C)n2)cc1	-14.4	1.04	-0.3	0.356	15.0	nt
COc1ccc(C2=CC(c3ccc(C)cc3)n3nnnc3N2)cc1 (centres undefined)	44.9	-4.38*	3.0	nt	-54.2	?
O=C(Nc1ccccc1)OCc1cc(-c2ccccc2Cl)on1	12.9	0.12	-8.6	0.286	19.7	nt
CCCCSc1nnc(NC(=O)CCc2ccccc2)s1	-12.5	1.55	1.3	nt	20.0	nt
Cc1[nH]n2cnnc2c(=O)c1Br	nt	nt	nt	0.622	9.8	nt
Cc1nc2cc(NCc3nc4ccccc4n3Cc3ccccc3)ccc2n1C	9.2	-5.2*	26.8	nt	-19.1	0.0607*
COc1ccccc1OCCn1c(C(C)O)nc2ccccc21 (centres undefined)	43.7	-4.94*	-0.8	-0.00512	-3.7	0.0657*
CCCCN1C(=O)/C(=C/C=C2\SCCN2C)SC1=S	36.8	-3.35*	4.0	0.333	29.8	0.0522*
Cc1nc2ccc(NC(=O)c3cncc(Br)c3)cc2s1	nt	nt	nt	0.749	-1.5	nt
CCCCN1C(=O)/C(=C/C=C2\N(C)c3ccccc3C2(C)C)SC1=S	34.8	-4.4*	18.2	-0.132	5.9	0.0394*
Cn1c(Cc2cccs2)nnc1SCC(=O)N1CCCc2ccccc21	-1.6	nt	-2.2	-0.786	14.2	nt
O=C1OC(c2cccs2)=N/C1=C\c1ccc(-c2cccc(Cl)c2)o1	0.1	nt	1.7	nt	-81.7	0.0518*
CCCCOc1ccc(CSCCN)cc1Cl	nt	-3.18*	nt	0.451	9.0	?
COc1ccc(C2CC(c3ccc(OC)cc3)n3nc(NS(C)(=O)=O)nc3N2)cc1 (centres undefined)	nt	nt	nt	nt	-12.4	nt
COc1ccc(NC(=O)/C(Cl)=C(/Cl)S(=O)Cc2ccccc2)cn1 (centres undefined)	76.3	-3.52*	100.5*	nt	19.8	0.0466*
Cn1c(=NC(=O)C2=NNC(=O)CC2)sc2ccccc21	-4.9	-0.291	-8.5	-0.00781	8.9	nt
COc1ccc(/C=C/C(=O)C2CC2)cc1Cn1nc(C)c([N+](=O)[O-])c1C	2.6	1.08	42.2	-0.957	-35.5	nt
O=C(Cc1nc2ccccc2[nH]1)c1cccc([N+](=O)[O-])c1	nt	nt	nt	-0.000124	-107.8	?

Bioassay records as filed in PubChem BioAssay.
